Legend:
Experiment in all cases: PBM binding z-score (relative to random genomic background probes); higher = stronger binding; sequences stand for … in GC…GCGATTGACAGCGTAGAATGAAGG
[1] = test system: FXR:RXRa (NR concentration 270 nM, RXRa partner concentration 90 nM)
In short: (§1)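 Binding z-scores take random background probes as their reference. They come from custom Agilent 4×180K protein-binding microarrays incubated 1 h with ligand-free nuclear receptor dimers, with antibodies against each partner (one per run) detecting binding. Scanned fluorescence was regression-normalized.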

[2] = test system: LXRa:RXRa (NR concentration 270 nM, RXRa partner concentration 90 nM)
In short: as §1

[3] = test system: LXRa homodimer (NR concentration 270 nM)
In short: as §1

[4] = test system: LXRb:RXRa (NR concentration 270 nM, RXRa partner concentration 90 nM)
In short: as §1

[5] = test system: LXRb homodimer (NR concentration 270 nM)
In short: as §1

[6] = test system: PPARa:RXRa (NR concentration 270 nM, RXRa partner concentration 90 nM)
In short: as §1

[7] = test system: PPARg:RXRa (NR concentration 180 nM, RXRa partner concentration 90 nM)
In short: as §1

[8] = test system: PPARg:RXRa 270nM:90nM, anti-RXR (NR concentration 270 nM, RXRa partner concentration 90 nM)
In short: as §1

[9] = test system: PPARg:RXRa 30nM:10nM, anti-RXR (NR concentration 30 nM, RXRa partner concentration 10 nM)
In short: as §1

[10] = test system: PPARg:RXRa 90nM:30nM, anti-RXR (NR concentration 90 nM, RXRa partner concentration 30 nM)
In short: as §1

[11] = test system: PPARg:RXRa DBDmut IVT, anti-RXR (DBD mutation: RXRa K156A/R161A, NR concentration 270 nM, RXRa partner concentration 90 nM)
In short: as §1

[12] = test system: PPARg:RXRa IVT, anti-PPARg (NR concentration 270 nM, RXRa partner concentration 90 nM)
In short: as §1

[13] = test system: PPARg DBDmut:RXRa IVT, anti-PPARg (DBD mutation: PPARg1 K132A/R137A, NR concentration 270 nM, RXRa partner concentration 90 nM)
In short: as §1

[14] = test system: PPARg DBDmut IVT, anti-PPARg (DBD mutation: PPARg1 K132A/R137A, NR concentration 270 nM)
In short: as §1

[15] = test system: PPARg homodimer (NR concentration 180 nM)
In short: as §1

[16] = test system: PXR:RXRa (NR concentration 270 nM, RXRa partner concentration 90 nM)
In short: as §1

[17] = test system: PXR homodimer (NR concentration 270 nM)
In short: as §1

[18] = test system: RARa:RXR (NR concentration 270 nM, RXRa partner concentration 90 nM)
In short: as §1

[19] = test system: RARa homodimer (NR concentration 270 nM)
In short: as §1

[20] = test system: RARb:RXRa (NR concentration 270 nM, RXRa partner concentration 90 nM)
In short: as §1

Sequence | PBM binding z-score [1] | PBM binding z-score [2] | PBM binding z-score [3] | PBM binding z-score [4] | PBM binding z-score [5] | PBM binding z-score [6] | PBM binding z-score [7] | PBM binding z-score [8] | PBM binding z-score [9] | PBM binding z-score [10] | PBM binding z-score [11] | PBM binding z-score [12] | PBM binding z-score [13] | PBM binding z-score [14] | PBM binding z-score [15] | PBM binding z-score [16] | PBM binding z-score [17] | PBM binding z-score [18] | PBM binding z-score [19] | PBM binding z-score [20]
TCTTGTAGATTAATAGAGGTTAAGAAAGTGCGCT | 1.31 | 4.17 | 2.85 | 2.28 | 0.623 | 2.07 | 0.283 | 2.2 | 3.11 | 2.59 | 2.32 | 0.996 | 0.986 | 0.929 | 1.23 | 3.4 | 0.795 | 2.2 | 0.565 | 1.21
ATCGAAAGGTCGTGAGGTGGGTATACAGAAAGGC | 5.14 | 4.18 | 0.358 | 3.28 | 0.784 | 4.96 | 3.35 | 3.96 | 1.29 | 2.77 | -0.234 | 1.94 | 0.885 | 1.49 | 3.69 | 3.36 | 0.721 | 4.17 | 1.39 | 4.05
GTACCAAGGTCAATAGGTCGTTGATGAGTAGGCG | 6.19 | 4.5 | 0.864 | 3.74 | 0.614 | 5.37 | 5.15 | 5.05 | 2.14 | 4.13 | 2.92 | 4.42 | -0.00557 | 0.159 | 2.8 | 4.09 | 0.916 | 4.91 | 0.768 | 5.2
CCGAGTAGGTTATGGGGTATTCAGGCAACGGTGA | 0.497 | 0.701 | 0.47 | 1.09 | 0.945 | 1.81 | 2.56 | 3.45 | 0.984 | 2.68 | 3.61 | 3.4 | -0.421 | -0.159 | 1.48 | 0.386 | 0.458 | 0.453 | 1.06 | 0.8
ACTTACGGGTCAACGAGGTTATAGCCCGCGTATA | 6.28 | 4.99 | 0.779 | 4.32 | 0.557 | 5.47 | 4.98 | 5.37 | 2.01 | 4.01 | 3.54 | 3.99 | 0.579 | 0.364 | 2.12 | 5.03 | 2.93 | 4.97 | -0.101 | 4.03
TCATATAGGCAATACAGGTGAAAGTCGGCATCTA | 1.06 | 0.731 | 0.422 | 0.906 | -0.3 | 1.3 | 0.823 | 1.91 | 3.62 | 2.85 | 2.91 | 1.7 | 0.893 | 0.339 | 0.723 | 0.419 | 0.292 | 0.707 | 0.869 | 0.192
AGAATGAGGTTACCAACGATCAGGGAAACGCTTG | 1.58 | 5.96 | -0.334 | 2.43 | -0.375 | 3.66 | 2.78 | 2.43 | 0.844 | 1.7 | 3.37 | 3.5 | 0.997 | 1.46 | 0.587 | 0.991 | -0.0709 | 2.01 | -0.203 | 1.83
ATCTCTAGGTAAGACTTAGTTCAGTGAAGAACGC | 0.399 | 0.643 | 0.399 | 0.303 | 0.796 | 0.394 | 0.205 | 0.542 | 0.399 | 0.438 | 1.88 | 1.57 | 0.722 | 0.771 | 1.4 | 0.684 | 0.67 | 0.614 | 1.01 | 0.573
CCTTACGGGTCACGAGGTAATAGCACGACGAGCG | 6.82 | 4.16 | -0.00739 | 3.79 | 0.00142 | 5.93 | 7.12 | 6.63 | 3.83 | 5.54 | 4.44 | 5.5 | 3.05 | 1.21 | 4.14 | 4.07 | 0.0228 | 5.59 | 1.16 | 4.46
GATACAGGGTCAAGGCCAGGGTACGCGTATTGAT | 6.68 | 4.26 | -0.139 | 3.62 | -0.397 | 5.82 | 5.63 | 5.3 | 2.2 | 4.46 | 1.85 | 4.19 | 0.695 | 0.43 | 3.1 | 4.32 | 0.122 | 5.19 | 0.648 | 4.5
ATATGTAGGTTATCAGGTCATTCAGTTTGCGCAT | 3.19 | 3.57 | 4.4 | 2.93 | 1.68 | 4.62 | 7.23 | 5.99 | 4.05 | 5.54 | 7.41 | 7.44 | 1.79 | 2.79 | 2.91 | 3.44 | 9.35 | 3.2 | 2.11 | 2.86
ACTTACGTGTCAACGAGGTTATAGCACGCGTATA | 0.812 | 1.03 | 0.113 | 1.02 | 0.0422 | 1.84 | 0.927 | 0.653 | 0.374 | 0.627 | 0.785 | 1.07 | 0.246 | 0.671 | 0.479 | 1.26 | 0.652 | 1.65 | 0.0685 | 1.2
CGTACTGGGCCACGAAAGGTCATTGATTCAGTGA | 4.13 | 4.99 | 5.16 | 4.46 | 0.336 | 4.75 | 4.87 | 4.93 | 2.22 | 4.16 | 5.64 | 5.82 | 1.54 | 0.503 | 4.05 | 5.71 | 2.11 | 5.78 | 1.22 | 4.17
TCTTGTAGATCAAGAGGAGGTTAAGAAAGATCGA | 0.338 | 0.95 | -0.0702 | 0.725 | -0.517 | 1.22 | -0.0325 | 1.24 | 2.38 | 1.6 | 1.29 | 0.615 | 0.0065 | 0.335 | 0.153 | 0.769 | -0.0434 | 1.09 | 0.139 | 0.364

— the supplement of paper PMC6555819
